KB-V1 MDR tox: kills drug-selected multidrug resistant KB-V1 cells; Potency, µM (doses to about 46.1 µM), usual class: cytotoxic; actives 3.4% (n = 400,000); AID 1347076; KB-V1 MDR cells viability, CellTiter-Glo, 72 h; further: on the % scale 0 is the no-effect control and ±100 the full control effect; nearly all actives have a fitted effect of over 60% in size
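KB-V1, DMEM (no phenol red) + 10% FBS; cpd pin-transferred, titration series; 72 h, 37 degrees C; CellTiter-Glo, luminescence. Data normalized, curve-fit.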
SW480 rereplic: inducers of DNA re-replication in SW480 colon cancer cells; SW480 DNA re-replication, Hoechst DNA content imaging, 48 h; Potency, µM (doses to about 46.1 µM), inactives show top-dose re-replication activation, most hits filed as activators; actives 1.8% (n = 340,000); AID 624297; further: % of control where 0% means no effect; nearly all actives have a fitted effect of over 55% in size
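DNA re-replication was detected as more nuclei of elevated Hoechst intensity after 48 hr exposure to compound (23 nL pinned per well of 250 cells).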
MCF10A rerep: DNA re-replication induction in MCF 10a cells; MCF 10A DNA re-replication, Hoechst nuclear intensity, 48 h; Potency, µM (titrated, usually from 46.1 µM), for inactives: at the highest dose activity, positive = re-replication, most hits filed as activators; actives 2.9% (n = 350,000); AID 624296; further: % of control where 0% means no effect; nearly all actives have a fitted effect of over 50% in size
KB-3-1 tox: kills parental KB-3-1 adenocarcinoma cells. KB-3-1 viability, CellTiter-Glo ATP luminescence, 72 h. Potency, µM (highest dose often 46.1 µM), most hits filed as cytotoxic. actives 1.4% (n = 400,000). AID 1347075; further: on the % scale 0 is the no-effect control and ±100 the full control effect; nearly all actives have a fitted effect of over 60% in size
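Cells are dispensed, compounds pinned in, plates held at 37 °C for 72 h, then CellTiter-Glo is added and luminescence read after 10 minutes. Cell line: parental KB-3-1 in phenol-red-free DMEM, 10% FBS.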
ELG1 repair inh: inhibitors of ELG1-dependent DNA repair in HEK293T cells | HEK293T ELG1-luciferase reporter, luminescence, 16 h; DNA damage induced by 5-fluorouridine | Potency, µM (highest dose often 46.1 µM), for inactives: at the top dose activity change, negative = inhibition, actives largely listed as inhibitors | actives 2.3% (n = 330,000) | AID 504467; further: on the % scale 0 is the no-effect control and ±100 the full control effect; nearly all actives have a fitted effect of over 55% in size
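5-Fluorouridine DNA damage + compound/DMSO, 2,000 cells/well, 16 h, 37 °C/5% CO2. ONE-Glo, 30 min RT, luminescence. Readout = decrease in reporter signal.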
* hit, by the source's call; i = inactive; u = inconclusive; x = not tested or not shown. Hits are enriched below; roughly 8.1% of the tested compounds scored in any of these assays. The call rests on the fitted dose curve; in most records, active means well fitted curve in the direction sought with a large enough effect; inconclusive means small, poorly fitted or top-dose-only effect, or another doubt; inactive means no such curve, though single readings can be large; an effect the other way counts as inactive or inconclusive. Potency means the concentration at half of the fitted maximal effect.

SMILES	KB-V1 MDR tox	SW480 rereplic	MCF10A rerep	KB-3-1 tox	ELG1 repair inh
Cc1cccc(N=C2NC(=O)/C(=C/c3cccn3C)S2)c1C	u	-58%	u	i	u
O=C(CSc1nc2ccccc2c(=O)n1CCCN1CCOCC1)NCCc1ccccc1	i	1%	4%	i	6%
N#CC(=C1C=CC(=NO)C(Cl)=C1)c1ccccc1	u	x	x	6.5µM*	x
c1ccc2sc(Sc3ncnc4sccc34)nc2c1	i	u	21µM*	i	-3%
CCOC(=O)c1[nH]c(C)c(C(=O)Nc2ccc(C)c(F)c2)c1C	2.9µM*	12µM*	12µM*	u	-4%
O=C(NC(c1ccccc1)c1ccccc1)C1CCCC1	16µM*	u	-4%	i	3%
COCCN1Cc2cccc(C(=O)Nc3ccc(C(=O)OC)cc3)c2C1=O	i	x	x	i	x
O=C(Nc1ccc(Cl)c(C(F)(F)F)c1)C1CCCN(S(=O)(=O)c2cccc3cccnc23)C1 (stereo not given)	i	x	x	i	x
CC(=O)Nc1ccc(/C=N/Nc2nc3ccccc3[nH]2)cc1	i	23%	7%	23µM*	u
Cc1ccc2ccccc2[n+]1CCCS(=O)(=O)[O-]	i	-1%	6%	i	0%
Cc1cc(C)cc(-n2c(SCC(N)=O)nc3c(oc4ccccc43)c2=O)c1	i	x	x	i	x
Cc1ccc(NC(=O)COc2coc(CN3CCN(c4ccccc4)CC3)cc2=O)cc1	i	-2%	7%	i	-8%
CS(=O)(=O)c1ccc(Cl)c(NC(=O)CCl)c1	21µM*	u	u	6.5µM*	u
CC(NS(=O)(=O)c1ccccc1)C(c1cccs1)N1CCN(c2ccccc2)CC1 (stereo not given)	6.5µM*	5%	u	u	-17%
Cc1ccc(Cn2c(C)c(C(=O)NCc3ccc(Cl)c(Cl)c3)sc2=O)cc1	u	x	x	i	x
CCOc1ccc2[nH]c(=O)c(CN(Cc3ccco3)C(=O)c3cccc(F)c3)cc2c1	i	2%	-3%	i	0%
Cc1cccc(N2CCN(C(c3ccccc3)c3nnnn3C(C)(C)C)CC2)c1C (stereo not given)	9.2µM*	u	18%	u	u
CCOC(=O)C1(Cc2ccccc2C(F)(F)F)CCN(C2CCN(C(C)C)CC2)CC1	u	-2%	18µM*	i	1%
CCOC(=O)C1C(=O)C=C(/C=C/c2ccccc2)CC1c1ccc(Cl)cc1 (stereo not given)	16µM*	u	3%	i	7%
COc1ccc(CNC(=O)c2sc3nc4n(c(=O)c3c2C)CCC4)cc1	i	x	x	i	x
COc1ccc(N2CCN(C(=O)CN(Cc3ccccc3)S(C)(=O)=O)CC2)cc1	i	-4%	-7%	i	-15%
COc1cc(O)c(NC(C)=O)c2nonc12	i	-9%	-3%	i	1%
CCN(CC)C(=O)C1=C(C)N(CCCN2CCCC2=O)C(=O)C(CC(=O)NCc2ccco2)C1 (stereo not given)	i	x	x	i	x
COc1ccc(NC(=O)c2cc(S(=O)(=O)N3CCCCCC3)cn2C)cc1Cl	i	x	x	i	x
CCc1ccc(S(=O)(=O)c2nnn3c2nc(Nc2ccc(F)cc2)c2cc(Cl)ccc23)cc1	i	x	x	i	x
O=C(COC(=O)CC(c1ccccc1)c1ccccc1)NCc1ccc(Cl)cc1	23µM*	u	u	i	16µM*
O=C(CC1(O)C(=O)N(Cc2cccc3ccccc23)c2ccccc21)c1cccnc1 (stereo not given)	21µM*	u	u	21µM*	-27%
Cc1cc(NC(=O)Cn2c(=O)n(Cc3ccccc3)c(=O)c3ccccc32)no1	7.3µM*	8%	12%	i	19%
CC(=O)c1c(C)[nH]c(C(=O)CSc2nc3ccc(C)cc3[nH]2)c1C	u	0%	u	i	12µM*
O=c1[nH]c(-c2cccnc2)nc2sc(-c3ccccc3)cc12	2.9µM*	3.7µM*	1.3µM*	u	u
